Measured values taken from the supplement of paper PMC6609913.
Structures can show the parent of a compound that is named as a salt. ± gives the standard deviation of the averaged measurements. Over roughly 1,300 compounds, “normalised cell viability” has its median near 1; the lowest 2% begin near 0.14. The full list was thinned out, with the lowest values kept by preference.

Test system: V-C8 (BRCA2-deficient hamster cells)
Assay: normalised cell viability (fraction of plate median); higher = more viable cells (less toxic)
Details: 5 µM
In short: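 Library drugs, held as 10 mM stocks in DMSO, were diluted to 5 μM in 100 μl medium and added to 96-well plates of V-C8 hamster cells, either lacking BRCA2 or with BRCA2 restored, 24 h after seeding. Plates ran for 3 days (screen 1) or 6 days (screen 2), alongside solvent-only wells. Viability came from a resazurin readout, median-plate normalised, as the mean of triplicate wells.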

| SMILES | normalised cell viability (treatment time: 3 days) | normalised cell viability (treatment time: 6 days) |
| --- | --- | --- |
| C=CCC1(CC(C)C)C(=O)NC(=O)NC1=O [Butalbital] | 1.1 ± 0.031 | 1.079 ± 0.0048 |
| C[C@@H]1C[C@@H]([C@H](O)CC2CC(=O)NC(=O)C2)C(=O)[C@@H](C)C1 [Cycloheximide] | 0.132 ± 0.0063 | 0.142 ± 0.0068 |
| C[N+]1(C)[C@@H]2CC[C@H]1C[C@@H](OC(=O)C(CO)c1ccccc1)C2 (stereo partly specified) [Methylatropine nitrate] | 1.11 ± 0.021 | 1.15 ± 0.091 |
| C[C@]12CC[C@H]3[C@@H](CCC4=CC(=O)CC[C@@H]43)[C@@H]1CC[C@@H]2O [Nandrolone] | 0.993 ± 0.11 | 1.02 ± 0.028 |
| C=C1[C@@H]2CC[C@H]3[C@]4(C)C[C@H](O[C@@H]5O[C@H](CO)[C@@H](OS(=O)(=O)O)[C@H](OS(=O)(=O)O)[C@H]5OC(=O)CC(C)C)C[C@@H](C(=O)O)[C@H]4CC[C@]3(C2)[C@@H]1O [Atractyloside potassium salt] | 1.05 ± 0.051 | 1.09 ± 0.079 |
| COc1cc([C@@H]2c3cc4c(cc3[C@H](O)[C@H]3COC(=O)[C@H]23)OCO4)cc(OC)c1OC [Podophyllotoxin] | 0.126 ± 0.01 | 0.143 ± 0.0037 |
| CC[C@@]1(O)C(=O)OCc2c1cc1n(c2=O)Cc2cc3ccccc3nc2-1 [Camptothecine (S,+)] | 0.148 ± 0.0039 | 0.109 ± 0.008 |
| CN1C[C@H](CNC(=O)OCc2ccccc2)C[C@@H]2c3cccc4c3c(cn4C)C[C@H]21 [Metergoline] | 0.1447 ± 0.00066 | 0.133 ± 0.017 |
| Oc1cc(Cl)ccc1Oc1ccc(Cl)cc1Cl [Triclosan] | 0.974 ± 0.022 | 1 ± 0.02 |
| C[N+]1([O-])[C@@H]2C[C@@H](OC(=O)[C@H](CO)c3ccccc3)C[C@H]1[C@@H]1O[C@@H]12 (stereo partly specified) [Scopolamin-N-oxide hydrobromide] | 0.997 ± 0.074 | 0.945 ± 0.092 |
| CCC1(C)CC(=O)NC(=O)C1 [Bemegride] | 0.925 ± 0.075 | 1.06 ± 0.055 |
| C[C@]12CC[C@@H]3c4ccc(OC(=O)N(CCCl)CCCl)cc4CC[C@H]3[C@@H]1CC[C@@H]2O [Estramustine] | 0.175 ± 0.019 | 0.213 ± 0.013 |
| CC(C)(C)NCC(O)c1ccccc1Cl (stereo unspecified) [Tulobuterol] | 1.07 ± 0.015 | 1.05 ± 0.086 |
| CC[C@@]1([C@@H]2O[C@@H]([C@H]3O[C@@](O)(CO)[C@H](C)C[C@@H]3C)C[C@@H]2C)CC[C@H]([C@]2(C)CC[C@]3(C[C@H](O)[C@@H](C)[C@@H]([C@@H](C)[C@@H](OC)[C@H](C)C(=O)O)O3)O2)O1 [Monensin sodium salt] | 0.156 ± 0.0082 | 0.128 ± 0.0063 |
| CN1C[C@H](C(=O)N[C@]2(C)O[C@@]3(O)[C@@H]4CCCN4C(=O)[C@H](Cc4ccccc4)N3C2=O)C[C@@H]2c3cccc4[nH]cc(c34)C[C@H]21 [Dihydroergotamine tartrate] | 1.06 ± 0.024 | 1.02 ± 0.12 |
| NCC(O)c1ccc(O)cc1 (racemic) [(+,-)-Octopamine hydrochloride] | 1.02 ± 0.083 | 1.1 ± 0.083 |
| CO[C@]12C[C@@H](COC(=O)c3cncc(Br)c3)CN(C)[C@@H]1Cc1cn(C)c3cccc2c13 [Nicergoline] | 0.886 ± 0.074 | 0.994 ± 0.033 |
| C[N+](C)(C)CCCCCCCCCC[N+](C)(C)C [Decamethonium bromide] | 1.18 ± 0.34 | 1.019 ± 0.0077 |
